Among the test systems are SK-MEL-2 melanoma; EKVX NSCLC; SN12C renal; UO-31 renal; TK-10 renal; ACHN renal; CAKI-1 renal; A498 renal; CCRF-CEM leukemia; MOLT-4 leukemia.
Experiment in all cases: NCI-60 one-dose screen, 48 h (100 = growth as untreated, 0 = no growth, -100 = all killed)
What all share (conditions): 10 µM unless noted

The structures appear in SMILES notation. Compounds without any hit were thinned out: in the full panel of roughly 83,000, 20% have a hit.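 Treatment: one concentration, 48 hours, 96-well format. Scoring: percent growth, with anything below 10 considered active.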 Unmarked numbers belong to inactive results. Calls of active or inactive are those of the source.

Take `C=CC1=C(C)C2=NC1=CC1=NC(=CC3=C(C)C4=C(O)C(C(=O)O)C(=C5NC(=C2)C(C)C5CCC(=O)O)C4=N3)C(CC)=C1C` (stereo not given): the growth is 129% with SK-MEL-2 melanoma; 103% in the experiment with EKVX NSCLC; 101% in the experiment with SN12C renal; 73.6% in the experiment with UO-31 renal; 106% with TK-10 renal; 98.7% in the experiment on ACHN renal. For the same molecule, the growth in the experiment on CAKI-1 renal is 101%; in the experiment with A498 renal, 106%; in the experiment on CCRF-CEM leukemia it was 96.3%; in the experiment on MOLT-4 leukemia, 96.9%.
As for `COc1ccc(C(=O)CSc2nccc(Nc3ccc(C(=O)O)cc3)n2)cc1`, the growth in the experiment with SK-MEL-2 melanoma is 103%; in the experiment on EKVX NSCLC, 103%; with SN12C renal, 99.3%; in the experiment on UO-31 renal, 82%; with TK-10 renal it was 103%; in the experiment with ACHN renal, 101%. Besides, the growth in the experiment with CAKI-1 renal was 97.7%; with A498 renal, 106%; in the experiment with CCRF-CEM leukemia it was 105%; with MOLT-4 leukemia it was 106%.
Consider `COc1ccc(-c2cc(-c3ccc(OC)c(OC)c3)nc(SCCCCCC(=O)NO)n2)cc1`, for which the growth in the experiment on SK-MEL-2 melanoma is 52.5%; in the experiment with EKVX NSCLC, 62.5%; in the experiment on SN12C renal it was 77%; in the experiment on UO-31 renal it was 68.6%; in the experiment with TK-10 renal it was 44.9%; with ACHN renal, 81.3%. Further, the growth with CAKI-1 renal is 53.7%; in the experiment with A498 renal, 66.7%; with CCRF-CEM leukemia it was 22.7%; in the experiment with MOLT-4 leukemia, 14%.
With `CC1(C(=O)O)CCC(N)(C(=O)O)C1(C)C` (stereo not given), the growth in the experiment on SK-MEL-2 melanoma is 110%; with EKVX NSCLC, 112%; with SN12C renal, 107%; in the experiment on UO-31 renal it was 86.5%; in the experiment on TK-10 renal, 101%; in the experiment on ACHN renal, 116%. Moreover, the growth in the experiment on CAKI-1 renal was 114%; with A498 renal, 87.7%; with CCRF-CEM leukemia, 89.7%; in the experiment on MOLT-4 leukemia, 100%.
With `Cc1cccc(/C=C2\N=C(c3ccccc3)N(c3ccc(S(N)(=O)=O)cc3)C2=O)c1`, the growth with SK-MEL-2 melanoma is 102%; in the experiment with EKVX NSCLC it was 92.1%; in the experiment on SN12C renal, 91.8%; in the experiment with UO-31 renal, 99.9%; in the experiment with TK-10 renal, 98.5%; with ACHN renal it was 86.5%. For the same molecule, the growth was 86.2% in the experiment with CAKI-1 renal, 101% with A498 renal, 99.9% with CCRF-CEM leukemia and 90.3% in the experiment on MOLT-4 leukemia.
Consider `c1ccc(-c2nnc(-c3c[nH]c4ncccc34)s2)cc1`, for which the growth in the experiment on SK-MEL-2 melanoma is 103%; in the experiment with EKVX NSCLC, 37.2%; in the experiment on SN12C renal, 86.6%; in the experiment on UO-31 renal, 51.6%; with TK-10 renal it was 124%; in the experiment with ACHN renal, 69.4%. In addition, the growth in the experiment on CAKI-1 renal is 53.3%; in the experiment on A498 renal it was 67.3%; in the experiment with CCRF-CEM leukemia, 101%; with MOLT-4 leukemia, 83.4%.
`O=C(NCCCNC(=O)OCc1ccc2c(Br)cc(Br)c(O)c2n1)OCc1ccc2c(Br)cc(Br)c(O)c2n1`: the growth in the experiment with SK-MEL-2 melanoma was -6.76% (active); with EKVX NSCLC it was -5.94% (active); in the experiment on SN12C renal it was -77.4% (active); in the experiment on UO-31 renal, -100% (active); with TK-10 renal, -89% (active); in the experiment on ACHN renal, -100% (active). Also, the growth in the experiment with CAKI-1 renal is -92% (active); with A498 renal, -2.82% (active); with CCRF-CEM leukemia it was 4.23% (active); in the experiment with MOLT-4 leukemia, 0.977% (active).
Consider `C[C@H]1[C@H](C)CC[C@]2(C(=O)O)CC[C@]3(C)C(=CC[C@@H]4[C@@]5(C)C/C(=C/c6ccco6)C(=O)C(C)(C)[C@@H]5CC[C@]43C)[C@H]12`, for which the growth is -64% [100 µM] (active) in the experiment with SK-MEL-2 melanoma; -68.4% [100 µM] (active) in the experiment on EKVX NSCLC; -56% [100 µM] (active) in the experiment with SN12C renal; -99.5% [100 µM] (active) in the experiment on UO-31 renal; -73.4% [100 µM] (active) in the experiment on TK-10 renal; -97.9% [100 µM] (active) with ACHN renal. The growth is -74.6% [100 µM] (active) in the experiment with CAKI-1 renal, -56.2% [100 µM] (active) in the experiment on A498 renal, -26.4% [100 µM] (active) in the experiment with CCRF-CEM leukemia and -10.8% [100 µM] (active) in the experiment on MOLT-4 leukemia.
On to `Cc1ccc(-c2cc(-c3ccc(C)cc3)nc(N3CCN(CCNc4ccnc5cc(Cl)ccc45)CC3)n2)cc1`, for which the growth is 65.4% in the experiment on SK-MEL-2 melanoma; 74% in the experiment on EKVX NSCLC; 34.7% in the experiment on SN12C renal; -27.8% (active) with UO-31 renal; 0.923% (active) in the experiment with TK-10 renal; 72.9% in the experiment on ACHN renal. Moreover, the growth is 32.7% with CAKI-1 renal, 47.1% in the experiment on A498 renal, 8.72% (active) with CCRF-CEM leukemia and 38.9% with MOLT-4 leukemia.
For the molecule `CCN(CC)c1ccc2cc(NC(=O)OCCNC(=O)CCNC(=O)[C@H](CC(C)C)NC(=O)C(C)(C)NC(=O)C(C)(C)NC(=O)[C@H](CC(C)C)NC(=O)CCNC(=O)C(C)(C)NC(=O)[C@H](CC(C)C)NC(=O)CCNC(=O)[C@@](C)(CC)NC(=O)[C@H](C)NC(=O)CCNC(=O)C(C)(C)NC(=O)[C@H](C)NC(=O)[C@@H]3CCCN3C(=O)[C@@](C)(CC)NC(=O)[C@H](Cc3ccccc3)NC(=O)C3CCCN3C(=O)C(C)(C)NC(=O)C3CCCN3C(=O)C(C)(C)NC(C)=O)c(=O)oc2c1` (stereo not given in full), the growth in the experiment with SK-MEL-2 melanoma was -80.4% (active); in the experiment on EKVX NSCLC, -100% (active); in the experiment on SN12C renal, -74.6% (active); in the experiment with UO-31 renal, -80.5% (active); with TK-10 renal, -93.3% (active); with ACHN renal, -85.4% (active). Moreover, the growth in the experiment with CAKI-1 renal was -92.4% (active); in the experiment on A498 renal, -98.5% (active); in the experiment on CCRF-CEM leukemia it was -63.5% (active); in the experiment with MOLT-4 leukemia, -62% (active).
As for `C=C(C)[C@@H]1CC[C@]2(C(N)=O)CC[C@]3(C)[C@H](CC[C@@H]4[C@@]5(C)C/C(=C/c6cccnc6)C(=O)C(C)(C)[C@@H]5CC[C@]43C)[C@@H]12`, the growth in the experiment with SK-MEL-2 melanoma is -47.4% [100 µM] (active); with EKVX NSCLC, 21.2% [100 µM]; in the experiment with SN12C renal, 18.5% [100 µM]; with UO-31 renal, 10.2% [100 µM]; in the experiment with TK-10 renal, 23.5% [100 µM]; with ACHN renal it was 7.09% [100 µM] (active). Besides, the growth with CAKI-1 renal is 8.38% [100 µM] (active); in the experiment with A498 renal it was 17.3% [100 µM]; in the experiment with CCRF-CEM leukemia, 7.08% [100 µM] (active); in the experiment on MOLT-4 leukemia it was 2.39% [100 µM] (active).
In the case of `CCN(CCO)CCC(=O)c1ccc([N+](=O)[O-])cc1`, the growth in the experiment on SK-MEL-2 melanoma was 107%; with EKVX NSCLC it was 103%; in the experiment on SN12C renal, 107%; in the experiment on UO-31 renal, 75%; in the experiment with TK-10 renal it was 99.8%; in the experiment with ACHN renal, 110%. Moreover, the growth in the experiment on CAKI-1 renal was 102%; in the experiment on A498 renal, 87%; with CCRF-CEM leukemia it was 124%; in the experiment with MOLT-4 leukemia, 114%.
As to `Cn1cc(-c2nnc(-c3cn(C)c4ncccc34)o2)c2ccccc21`, the growth in the experiment with SK-MEL-2 melanoma was 34.4%; in the experiment on EKVX NSCLC it was 49.9%; with SN12C renal, 28.4%; in the experiment with UO-31 renal, 18%; with TK-10 renal, 69.9%; in the experiment on ACHN renal it was 36%. In addition, the growth in the experiment on CAKI-1 renal was 30.9%; in the experiment on A498 renal it was -20.3% (active); in the experiment with CCRF-CEM leukemia, 49.8%; in the experiment with MOLT-4 leukemia it was 18.3%.

Source of the values: PubChem BioAssay (NCI).
